Compounds without any hit were thinned out: in the full panel of roughly 83,000, 20% have a hit.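 In brief: 96-well plates, 48 h treatment, single concentration, percent growth endpoint.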 Unmarked numbers belong to inactive results. Activity calls are given as the source filed them. Rule for the calls: active = growth percent below 10; inactive = the rest.

The record followed here is PubChem BioAssay (NCI).

Some test systems named below: HT29 colon; SNB-75 CNS; SNB-19 CNS; U251 CNS; PC-3 prostate; SK-MEL-5 melanoma; UACC-62 melanoma; LOX IMVI melanoma; SK-MEL-28 melanoma; SK-MEL-2 melanoma; EKVX NSCLC; SN12C renal; UO-31 renal; TK-10 renal; ACHN renal; A498 renal; CCRF-CEM leukemia; MOLT-4 leukemia; CAKI-1 renal.
Assay in all cases: NCI-60 one-dose screen, 48 h (100 = growth as untreated, 0 = no growth, -100 = all killed)
What all share (details): 10 µM unless noted

For `O=[N+]([O-])c1ccc(-c2cc3c(Nc4ccc(Cl)c(C(F)(F)F)c4)ncnc3s2)cc1`, the growth is 3.89% (active) with HT29 colon; 16.4% with SNB-75 CNS; 12.1% with SNB-19 CNS; 8.85% (active) with U251 CNS; 11.5% in the assay with PC-3 prostate; -42.5% (active) in the assay on SK-MEL-5 melanoma. The growth in the assay on UACC-62 melanoma was -1.39% (active); in the assay with LOX IMVI melanoma, 6.09% (active); in the assay on SK-MEL-28 melanoma, 20.1%; with SK-MEL-2 melanoma, -4.98% (active); with EKVX NSCLC, 7.59% (active); in the assay on SN12C renal, 2.43% (active). For the same molecule, the growth is -3.64% (active) with UO-31 renal; 9.44% (active) in the assay with TK-10 renal; 4.57% (active) in the assay with ACHN renal; -13% (active) in the assay with A498 renal; 17.5% with CCRF-CEM leukemia; 9.22% (active) with MOLT-4 leukemia.

Turning to `CCCCC1COc2cccc3c(SCC(=O)N(C)c4cccc(Cl)c4)cc[n+]1c23` (centres undefined), the growth is 100% in the assay on HT29 colon; 137% in the assay on SNB-75 CNS; 98.7% in the assay on SNB-19 CNS; 112% in the assay on U251 CNS; 106% with PC-3 prostate; 101% in the assay with UACC-62 melanoma. Also, the growth in the assay with LOX IMVI melanoma is 102%; with SK-MEL-28 melanoma, 106%; in the assay with SK-MEL-2 melanoma, 105%; in the assay on EKVX NSCLC it was 113%; in the assay with SN12C renal, 94.4%; with UO-31 renal it was 90.7%. For the same molecule, the growth in the assay on TK-10 renal was 110%; in the assay with ACHN renal, 101%; with CAKI-1 renal, 102%; in the assay on A498 renal, 106%; with CCRF-CEM leukemia, 105%; in the assay with MOLT-4 leukemia it was 109%.

`Clc1ccc(-c2nnc(-c3ccco3)o2)cc1`: the growth is 105% in the assay on HT29 colon; 89.1% in the assay on SNB-75 CNS; 90.6% with SNB-19 CNS; 98.7% with U251 CNS; 96.7% in the assay with PC-3 prostate; 108% with SK-MEL-5 melanoma. Moreover, the growth with UACC-62 melanoma was 93.9%; in the assay with LOX IMVI melanoma, 97.8%; in the assay with SK-MEL-28 melanoma, 125%; in the assay on EKVX NSCLC it was 100%; in the assay on SN12C renal it was 82.6%; in the assay on UO-31 renal, 84.4%. Also, the growth with TK-10 renal is 120%; in the assay with ACHN renal, 100%; in the assay on CAKI-1 renal it was 73.3%; in the assay on A498 renal, 103%; in the assay on CCRF-CEM leukemia it was 87.4%; with MOLT-4 leukemia it was 90.1%.

In the case of `COc1ccc(OC)c(Nc2nc3nonc3nc2Nc2cc(OC)ccc2OC)c1`, the growth in the assay with HT29 colon was 42.6%; in the assay on SNB-75 CNS it was 18.7%; in the assay with SNB-19 CNS, 76.1%; in the assay on U251 CNS it was 11.5%; in the assay with PC-3 prostate, 79.4%; in the assay with SK-MEL-5 melanoma, 12%. For the same molecule, the growth with UACC-62 melanoma is 47%; with LOX IMVI melanoma it was 34.3%; with SK-MEL-28 melanoma it was 58.1%; with SK-MEL-2 melanoma, 64.5%; in the assay with SN12C renal it was 32.3%; in the assay with UO-31 renal it was 10.8%. Also, the growth with TK-10 renal is 36.1%; with ACHN renal, -33.4% (active); in the assay with CAKI-1 renal it was 53%; in the assay on A498 renal, 60.7%; with CCRF-CEM leukemia, 97.8%; in the assay with MOLT-4 leukemia, 88.8%.

`COc1ccccc1NC(=O)Nc1ccc(-c2nc3ccccc3o2)cc1`: the growth in the assay with HT29 colon is 132%; with SNB-75 CNS, 109%; in the assay with SNB-19 CNS, 94.8%; with U251 CNS, 93.6%; in the assay on PC-3 prostate, 95.6%; with SK-MEL-5 melanoma, 92.6%. Further, the growth in the assay with LOX IMVI melanoma was 97.9%; in the assay with SK-MEL-28 melanoma, 111%; with SK-MEL-2 melanoma, 130%; in the assay with EKVX NSCLC, 92.8%; with SN12C renal, 98.7%; in the assay with UO-31 renal, 94.5%. The growth is 118% in the assay on TK-10 renal; 95.4% with ACHN renal; 103% in the assay with CAKI-1 renal; 101% with CCRF-CEM leukemia; 75.1% in the assay on MOLT-4 leukemia.

In the case of `CCN(CC)c1ccc(Nc2ccc(CC(=O)c3ccccc3)cc2)cc1`, the growth with HT29 colon is 75.8%; with SNB-75 CNS, 91.1%; with SNB-19 CNS, 80.8%; in the assay on U251 CNS, 56.2%; in the assay on PC-3 prostate it was 39.9%; in the assay with SK-MEL-5 melanoma it was 79.9%. The growth in the assay with LOX IMVI melanoma was 91.3%; in the assay with SK-MEL-28 melanoma it was 98.5%; in the assay with SK-MEL-2 melanoma it was 81.7%; with EKVX NSCLC it was 76.4%; with SN12C renal, 95.3%; in the assay with UO-31 renal it was 71.5%. For the same molecule, the growth in the assay with TK-10 renal is 107%; in the assay on A498 renal it was 99.7%; with CCRF-CEM leukemia it was 95.9%; in the assay on MOLT-4 leukemia, 102%.

Take `COc1ccccc1C(=O)NC(=S)Nc1ccc(-c2nc3ccccc3[nH]2)cc1`: the growth was 14.8% in the assay on HT29 colon; -62.7% (active) in the assay with SNB-75 CNS; 84% in the assay on SNB-19 CNS; 29.3% with U251 CNS; 86% in the assay with PC-3 prostate; 25.8% in the assay on SK-MEL-5 melanoma. The growth was 109% in the assay on UACC-62 melanoma; 20% with LOX IMVI melanoma; 69.5% in the assay on SK-MEL-28 melanoma; 109% with SK-MEL-2 melanoma; 91.1% with EKVX NSCLC; 46% in the assay with SN12C renal. Further, the growth in the assay on UO-31 renal was 28.5%; in the assay with TK-10 renal it was 59.6%; in the assay with ACHN renal, 71.4%; in the assay on CAKI-1 renal it was 105%; in the assay with CCRF-CEM leukemia, 80.8%; with MOLT-4 leukemia it was 91.9%.

Consider `CCc1c(C(=O)N[C@@H]2c3cc(Cl)ccc3CC[C@@H]2O)[nH]c(C)c1C(C)=O`, for which the growth is 66.9% with HT29 colon; 76.4% in the assay on SNB-75 CNS; 97.2% in the assay with SNB-19 CNS; 48.4% in the assay with U251 CNS; 49.8% in the assay with PC-3 prostate; 45% with SK-MEL-5 melanoma. Also, the growth was 69.7% with UACC-62 melanoma; 50.9% in the assay with LOX IMVI melanoma; 81.5% with SK-MEL-28 melanoma; 76% in the assay on EKVX NSCLC; 94.7% in the assay on SN12C renal; 76.8% with UO-31 renal. Moreover, the growth was 87.4% in the assay with TK-10 renal; 77.6% in the assay with ACHN renal; 71.5% with CAKI-1 renal; 67.6% in the assay with A498 renal; 85.2% with CCRF-CEM leukemia; 68.8% with MOLT-4 leukemia.

As to `O=C1CSC(c2ccc(O)cc2)N1c1nnc(Cn2cnnc2)o1` (centres undefined), the growth was 55.8% in the assay on HT29 colon; 53.8% with SNB-75 CNS; 97.9% with SNB-19 CNS; 110% in the assay on U251 CNS; 88.7% with PC-3 prostate; 105% in the assay on SK-MEL-5 melanoma. Further, the growth with UACC-62 melanoma is 97.2%; in the assay with LOX IMVI melanoma, 99.9%; with SK-MEL-28 melanoma, 77.9%; with EKVX NSCLC it was 99.1%; in the assay with SN12C renal, 85.9%; with UO-31 renal it was 91.9%. The growth was 131% with TK-10 renal; 108% in the assay with ACHN renal; 79.4% with CAKI-1 renal; 99.9% in the assay on A498 renal; 49.1% with CCRF-CEM leukemia; 58.7% in the assay with MOLT-4 leukemia.
